Data on six compounds can be found in PubChem BioAssay (Tox21).

Inconclusive results are not listed. Activity calls are given as the source filed them. Calls follow the shape of the dose curve; as a rule, active = well fitted activation curve with a large enough effect in the repeat runs; inconclusive = weak or mixed curves; inactive = flat fitted curve, though single readings scatter. Residues, ends and D or L forms follow the SMILES beside them.
% is scaled to controls: 0 for no effect and ±100 for the full control effect.

For this test, the target named is Nuclear receptor subfamily 1 group I member 2 (Homo sapiens) (UniProt O75469). The test can be described thus: Human pregnane X receptor (PXR) activation by small molecules, qHTS assay (AID 1346985). Also: nearly all actives have a fitted effect of over 40% in size. The note with it: DPX-2 HepG2 CYP3A4-luciferase, 24 h; series mostly up to 38.3 µM; activation: at the top concentration. In outline: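 DPX-2 cells (HepG2 co-transfected with a PXR response element and a CYP3A4-promoter luciferase construct) were seeded at 2,000 per well, rested 5 hr at 37C, then exposed to DMSO-dissolved compounds for 24 hr. Activation was read as luciferase luminescence.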
(In general: In qHTS, concentration-response curves come from the screen itself.)
Consider `CCCCCCOC(=O)c1cccnc1`, for which the “activation” value is -2.5% (inactive). Then `CC(C)[C@H](NC(=O)[C@H](CC(=O)O)NC(=O)[C@H](CCCCN)NC(=O)[C@@H](N)CCCN=C(N)N)C(=O)N[C@@H](Cc1ccc(O)cc1)C(=O)O` (H-RKDVY-OH), with -6% (inactive); and `N=C(N)n1cccn1`, with 0.271% (inactive). On to `Nc1nc(/C(=C/CC(=O)O)C(=O)N[C@@H]2C(=O)N3C(C(=O)O)=CCS[C@H]23)cs1`, for which the “activation” value is -2.91% (inactive). Turning to `CC1=C(/C=C/C(C)=C/C=C/C(C)=C/C=C/C=C(C)/C=C/C=C(C)/C=C/C2=C(C)CCCC2(C)C)C(C)(C)CCC1`, the “activation” value was 2.17% (inactive).

As for `CC(=O)OCC(=O)[C@@]1(O)CC[C@H]2[C@@H]3C[C@H](C)C4=CC(=O)C=C[C@]4(C)[C@H]3[C@@H](O)C[C@@]21C`, the “activation” value was 13.2% (inactive).
